The text below walks through data of article PMC13423814.

Assay [1] has as its target DNA replication licensing factor MCM2 (UniProt P49736).
The target in another assay is Histone H4 (UniProt P62805).
Assay [2] concerns the target Serine/arginine-rich splicing factor 1 (UniProt Q07955).
Another assay concerns the target Peroxiredoxin-1 (UniProt Q06830).

Sequence of DNA replication licensing factor MCM2 (P49736 whole entry): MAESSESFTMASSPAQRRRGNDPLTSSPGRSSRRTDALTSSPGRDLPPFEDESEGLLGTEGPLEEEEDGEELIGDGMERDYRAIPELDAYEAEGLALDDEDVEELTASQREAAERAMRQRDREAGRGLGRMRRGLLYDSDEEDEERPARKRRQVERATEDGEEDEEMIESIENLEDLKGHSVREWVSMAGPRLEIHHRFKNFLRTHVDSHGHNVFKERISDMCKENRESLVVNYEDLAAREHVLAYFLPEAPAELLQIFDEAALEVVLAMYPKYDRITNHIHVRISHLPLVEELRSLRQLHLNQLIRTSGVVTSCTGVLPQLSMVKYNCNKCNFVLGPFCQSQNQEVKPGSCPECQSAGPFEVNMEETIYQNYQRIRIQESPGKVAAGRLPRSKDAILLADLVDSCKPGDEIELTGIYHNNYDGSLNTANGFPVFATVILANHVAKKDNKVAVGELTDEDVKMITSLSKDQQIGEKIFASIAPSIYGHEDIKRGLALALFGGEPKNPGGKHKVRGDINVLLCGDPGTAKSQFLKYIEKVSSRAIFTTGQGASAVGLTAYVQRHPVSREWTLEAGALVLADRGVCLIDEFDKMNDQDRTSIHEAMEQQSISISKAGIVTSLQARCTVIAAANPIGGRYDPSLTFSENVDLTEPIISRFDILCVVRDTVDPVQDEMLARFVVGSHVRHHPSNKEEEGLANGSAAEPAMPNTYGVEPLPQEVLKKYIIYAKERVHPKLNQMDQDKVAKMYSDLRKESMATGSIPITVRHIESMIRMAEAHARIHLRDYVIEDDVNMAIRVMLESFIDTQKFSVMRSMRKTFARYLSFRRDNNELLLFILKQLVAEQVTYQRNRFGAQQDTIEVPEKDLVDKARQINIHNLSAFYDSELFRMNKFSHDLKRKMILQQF
Sequence of Peroxiredoxin-1 (Q06830 whole entry): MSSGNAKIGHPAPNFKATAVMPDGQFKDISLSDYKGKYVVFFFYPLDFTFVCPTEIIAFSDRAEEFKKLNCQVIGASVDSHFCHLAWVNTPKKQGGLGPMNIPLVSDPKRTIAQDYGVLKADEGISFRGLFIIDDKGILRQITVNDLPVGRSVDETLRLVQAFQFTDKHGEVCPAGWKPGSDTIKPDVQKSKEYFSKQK
Sequence of Serine/arginine-rich splicing factor 1 (Q07955 whole entry): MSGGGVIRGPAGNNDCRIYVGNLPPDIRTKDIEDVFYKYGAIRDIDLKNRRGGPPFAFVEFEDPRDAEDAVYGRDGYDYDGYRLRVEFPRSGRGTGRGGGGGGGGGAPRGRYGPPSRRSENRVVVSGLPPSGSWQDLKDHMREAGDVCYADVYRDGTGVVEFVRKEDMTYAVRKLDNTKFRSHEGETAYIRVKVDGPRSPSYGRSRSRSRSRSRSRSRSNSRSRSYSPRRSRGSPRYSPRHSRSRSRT

On to “DNA replication licensing factor MCM3, P25205”, for which the “listed as a hit” value in assay [1] is “yes”.
Consider Prelamin-A/C, P02545, for which the “listed as a hit” value in the assay with Histone H4 is reported as “yes”.
Turning to “RNA-binding motif protein, X chromosome, P38159”, in assay [2], the “listed as a hit” value was “yes”.
As for Putative keratin-87 protein, A6NCN2, the “listed as a hit” value in the assay with Peroxiredoxin-1 is “yes”.
